Laboratory results: the supplement of paper PMC3334620
The full ranking holds about 33,000 sequences; the median of “E-score (-0.5 to 0.5)” is about -8e-05, and the highest 2% start at about 0.23. The sample holds the highest values, similar sequences and a random draw of the others, so the mix is not that of the screen.

Biological target: T1, Nrg2 (UniProt P38082)
T1 sequence: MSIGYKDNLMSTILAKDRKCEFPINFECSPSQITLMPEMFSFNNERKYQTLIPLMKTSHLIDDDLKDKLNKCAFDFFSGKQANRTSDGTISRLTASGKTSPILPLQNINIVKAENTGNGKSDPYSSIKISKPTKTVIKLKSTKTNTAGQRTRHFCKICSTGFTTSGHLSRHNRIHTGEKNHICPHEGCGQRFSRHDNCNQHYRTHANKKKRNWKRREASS
Test: PBM E-score (8-mer binding enrichment) (E-score (-0.5 to 0.5)); higher = stronger / more preferred TF binding
Details: protein concentration: 100 nM; construct: GST-full length
Procedure, shortened: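 PURExpress in vitro transcription/translation supplied GST-tagged yeast transcription factors, either full-length or DNA-binding domain. Applied at about 100-200 nM to universal all-10-mer Agilent arrays double-stranded by primer extension, the bound protein was detected with fluorescent anti-GST. E-scores, modified Wilcoxon-Mann-Whitney statistics, were given by the Universal PBM Analysis Suite to ungapped eight-base words pooled with their reverse complements after masliner normalisation.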

Sequence | PBM E-score
CGAGCTTA | -0.0737
GAAATGCA | 0.055
AAATCGCA | 0.158
GAGGTGCC | -0.0447
ATCGATTA | 0.0753
TAATTCCA | 0.0521
ATTGCGTA | 0.145
GGCAGAAC | 0.088
AACCGCCG | -0.0452
GTGTAGCA | -0.149
CAGGGATC | 0.238
ACTGGCCT | -0.0393
GCAAACCA | 0.0737
AGGGAATA | 0.245
GACAGCCC | -0.099
CAGAGACG | 0.0459
CGCGCGTA | 0.133
CACCCGAC | -0.0642
AGTAGTTA | 0.0579
GATATACA | 0.0803
CCGAACGC | 0.0363
ACTCTGCC | -0.142
CCTAACTC | -0.0633
AGGGCCCC | 0.0359
AAGGGTTC | 0.248

Sequence | PBM E-score
AGCCTGTA | -0.126
AGTAAGGG | 0.233
AGTCCCTG | 0.294
CTACTGAA | 0.029
AACAATAG | -0.124
AACGTTTC | -0.144
GAATGATA | 0.247
GTTGCCAA | 0.0119
CTCGCGAA | -0.00662
CCCCCTCA | -0.379
ACCCTGTA | 0.347
CAACCGCC | 0.0219
CTTGATGC | -0.0811
GTAAATTA | -0.132
CACCCGGG | -0.0923
GACTGGGA | -0.0261
AGCCGAAG | -0.104
CAGAGTCC | 0.0801
AGCTACTA | 0.0519
AAACTCCC | -0.0959
CACTTCGA | 0.0548
ATCGTGCG | 0.272
ATCCGAAG | -0.0314
TAACTCGA | 0.294
CGTGAATA | 0.17

Sequence | PBM E-score
CTTAACAA | 0.107
AGGGGGCC | -0.189
CGACGAAA | 0.0993
AAGGGTCA | 0.149
TCGATACA | 0.243
CGCGGGGC | 0.0564
CGTATTAG | 0.0345
GTAAATCA | 0.24
ACCAAGGA | -0.0125
AAGTCTAT | -0.0746
AATAAATT | 0.215
TAGAACAA | -0.00331
GGAACTCA | -0.0697
AGTAGTTG | 0.253
AAAGCGCA | 0.012
GATATATC | 0.0168
ATATATTA | 0.245
CATCTCTC | 0.148
AATCGGAA | 0.242
GTACTAGA | -0.00429
CAATTCGG | 0.0993
CCACCACG | 0.00854
CCGCGCAG | 0.0598
ATGAGAGC | 0.00785
ACGGTTCG | -0.169

Sequence | PBM E-score
CAGAAAGG | 0.0423
TAAGAGGA | -0.0476
GGTTCACA | 0.103
ATCGCGAT | 0.271
GAGGCAAC | -0.192
CAGACGAA | 0.252
CCCAACTA | 0.174
CAATTATC | 0.289
AAATAGAG | -0.0562
CTCCCAAC | -0.0556
ATAGTCGA | 0.264
TATGGGGA | 0.283
CGCGCGTC | 0.262
CGAAATGA | 0.127
CCCTGACG | 0.138
GGGCTTCA | -0.103
GATGCTCA | -0.12
ATCCCCAT | 0.124
AAAATGCG | 0.0104
CTTCGCGA | 0.0778
GATTAGAC | 0.0407
CGCACAAA | 0.257
CTATACAA | -0.0419
TCGGTCAA | 0.0158
CGAGGGTA | 0.0487

Sequence | PBM E-score
AGCGAAAC | 0.102
GAATTCCA | 0.188
CATCCACA | 0.0702
ACAACGGG | 0.243
GACAGACC | 0.0299
CCAAGAGA | -0.14
AACCTGGC | -0.18
GGTCAGGA | 0.244
GTAAGACA | -0.0374
GCCCTGGA | 0.247
AAGCCCTC | -0.132
AATGCAAT | -0.287
AGCAAAGA | -0.0188
CCCAACTC | 0.256
TGATAGCA | 0.14
AGATTCCG | 0.101
AGCGATCC | -0.129
TATCCGAA | -0.0137
ACGACCCG | 0.168
AGGGGACC | 0.225
CATTAGAA | 0.0605
GAGCGCGC | 0.263
ATAAATAT | 0.245
CTCTCTTA | -0.0805
ACGGTCCC | -0.00846

Sequence | PBM E-score
CCGCGCGC | 0.236
CGCCGGAC | 0.0155
AGAATGCT | 0.108
AATATCGC | 0.104
ACGCCTGG | -0.123
TCTACGCA | 0.0696
GCAAGAAC | 0.188
CATGTTGC | -0.0978
CAGGGCGG | -0.0602
ATTTTCCC | 0.124
GCGCACAA | 0.195
AAAATCTT | -0.0461
GATCGAAA | 0.108
CGGGTTTA | 0.104
CCCGATCG | -0.026
CGGGGCCC | 0.221
ATTATACA | -0.00719
CGGCGCGC | 0.256
GTCCCAGA | -0.19
AACGGCGA | 0.303
CTGGTTCC | 0.158
CAGGCGCG | 0.231
GAAAAATC | 0.099
AAATTGTC | 0.24
ATCTCGCA | 0.0354

Sequence | PBM E-score
AGGGTCTA | 0.356
ATCGGAAA | 0.0359
CACTACTG | 0.077
CGGGTCAG | 0.023
CTCTCACA | 0.124
AATTCGCA | 0.229
CGGATAAC | 0.05
AACTAAAA | 0.0978
GCACCCTA | 0.105
TACCCCCA | -0.159
AGGGCTGA | -0.201
ATAATCCA | 0.128
GAGATACC | 0.127
CTTGCGCA | 0.264
CCTCGAAG | 0.0341
GCGTTAGA | 0.0176
AGCACAAC | 0.0937
GACAGTAA | 0.0902
ATCGGCTC | -0.0282
CTTCGCGC | 0.232
AGTATTTA | 0.0065
CGGCCGCA | 0.0157
